Experimental data as given in PubChem BioAssay (NCI).
About 83,000 compounds went through this panel and 20% of them were active in at least one assay; those are over-represented in the sample as a whole.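 Method: cells in 96-well plates; compound added at one concentration; 48 h incubation; percent growth measured; values under 10 scored active.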 Unmarked numbers belong to inactive results. Calls of active or inactive are those of the source.

Tests used:
Test in all cases: NCI-60 one-dose screen, 48 h (100 = growth as untreated, 0 = no growth, -100 = all killed)
Details in all cases: 10 µM unless noted
[1] = tested on: NCI-H23 lung
[2] = tested on: NCI-H226 lung
[3] = tested on: NCI-H322M lung
[4] = tested on: HOP-62 NSCLC
[5] = tested on: NCI-H460 lung
[6] = tested on: HOP-92 NSCLC
[7] = tested on: NCI-H522 lung
[8] = tested on: A549/ATCC NSCLC
[9] = tested on: 786-0 renal
[10] = tested on: COLO 205 colon

Row | Structure (SMILES) | growth [1] | growth [2] | growth [3] | growth [4] | growth [5] | growth [6] | growth [7] | growth [8] | growth [9] | growth [10]
1 | NS(=O)(=O)c1ccc(-n2cc(CC=O)nn2)cc1 | 105% | 99% | 111% | 105% | 105% | 94.8% | 94.5% | 103% | 102% | 121%
2 | COc1cc(OC)c(S(N)(=O)=O)cc1C(=O)/C=C/c1ccccc1 | 28.2% | 38.8% | 64.6% | 24.8% | 3.32% (active) | 2.22% (active) | 25.8% | 57.1% | 15.3% | 27.5%
3 | CCOC(=O)c1c(NCC(=O)Nc2cccc([N+](=O)[O-])c2)sc2c1CCCC2 | -70.8% (active) | -58.1% (active) | -29.2% (active) | -48.4% (active) | -51.5% (active) | -24.7% (active) | -67% (active) | -13.8% (active) | -32% (active) | -56.2% (active)
4 | COc1c([C@@H](CC(C)C)OC(C)=O)ccc2c1C(=O)OCc1cc(C)cc(O)c1O2 | 23.7% | 43.5% | 54.3% | 24.5% | 8.61% (active) | 3.04% (active) | 20.2% | 13.6% | 80.5% | 9.55% (active)
5 | COc1ccc(/C=N/Nc2nc(Nc3ccccc3)nc(Nc3ccc(S(N)(=O)=O)cc3)n2)cc1 | 70.3% | 73.2% | 84.6% | 80.4% | 55.2% | 95.7% | 82.5% | 87.1% | 73.7% | 76.9%
6 | CCOc1c(C#N)c(Nc2ccc(S(N)(=O)=O)cc2)c(C#N)c2nnc(C)n12 | 93.5% | 105% | 100% | 104% | 111% | 98% | 95.3% | 104% | 110% | 105%
7 | CCNC(=O)Oc1ccc(/C(=C(/C)c2ccc(Cl)cc2)c2ccc(OCCN3CCCC3)cc2)cc1 | 87.5% | 95.8% | 93.3% | 97% | 80.6% | 83.2% | 96.8% | 73% | 71.4% | 88.8%
8 | Oc1ccc(CSc2nnc(-c3ccc(Oc4ccccc4)cc3)o2)c2cccnc12 | 31.3% | 71.8% | 36.7% | 9.54% (active) | 3.07% (active) | 33.7% | 40.1% | 9.22% (active) | -11.5% (active) | 78.2%
9 | O=S(=O)(NCCCNc1nccc(-n2cnc3ccccc32)n1)c1ccc(F)cc1 | 70.4% | 64.1% | 99.5% | 82.7% | 79.7% | 87.9% | 68.5% | 88.8% | 97.7% | 86%
10 | O=C(Nc1cccc(-c2nc(-c3ccc(NC(=O)c4cccnc4)cc3Cl)no2)c1)Nc1ccc(NC(=O)C2CC2)c(C(F)(F)F)c1 | -68.6% (active) | -55.9% (active) | -30.7% (active) | -47.8% (active) | -77.7% (active) | -68.1% (active) | -43.6% (active) | 7.02% (active) | -47.5% (active) | -55.3% (active)
11 | O=[N+]([O-])c1ccc(-c2nnc(SCc3ccc(O)c4ncccc34)n2-c2ccccc2)cc1 | 13.7% | 87.3% | 41.7% | 23.2% | 5.75% (active) | -24.4% (active) | 9.93% (active) | 22.4% | 30.8% | 110%
12 | CC1(COc2ccc3ncc(C#Cc4cncc(C(=O)Nc5cc(C(C)(C)C)on5)c4)n3n2)COC1 | 28.7% | 18.8% | 60.4% | 29.1% | 23.3% | -22.6% (active) | 56.9% | 47.2% | 52.3% | 61.9%
13 | CNC(=O)c1cc(Oc2ccc3nc(NC(=O)c4cccc(C(F)(F)F)c4)sc3c2)ccn1 | 101% | 104% | 103% | 117% | 103% | 110% | 98.9% | 101% | 97.2% | 112%
14 | C#CCOc1ccc(C(Nc2cc(Cl)ccc2Cl)c2nnnn2C2CCCCC2)cc1 (stereo not given) | 88.6% | 85.3% | 87.4% | 86.4% | 88.3% | 72.7% | 69.9% | 80.5% | 90% | 107%
15 | Cc1cc(C(=O)Nc2ccc(SC#N)cc2)c(C)o1 | 89.5% | 77.7% | 96.2% | 63.9% | 82.4% | 110% | 49.8% | 82.4% | 88.2% | 106%
16 | O=C1c2c(c3c4cccnc4[nH]c3c3ccc4ccccc4c23)C(=O)N1CCN1CCCCC1 | 29.3% | 64.6% | 69.6% | 36.6% | 12.5% | 70.4% | 63% | 46.8% | 52.6% | 69.4%
17 | Cc1ccc(-n2cc(/C=C/C(=O)c3ccc(S(C)(=O)=O)cc3)c(-c3ccc(S(C)(=O)=O)cc3)n2)cc1 | 87.4% | 100% | 94.6% | 89.2% | 100% | 115% | 74.2% | 103% | 103% | 114%
18 | C/C(=N\NC(=O)CSc1nc2sc3c(c2c(=O)n1-c1ccccc1)CCC(C)C3)c1ccc(Cl)cc1 (stereo not given) | 28.2% | -1.29% (active) | 51.3% | 34.5% | 4.18% (active) | -1.5% (active) | 22.2% | 42.5% | 7.93% (active) | 26.5%
